Source: PubChem BioAssay AID463173 (ICCB-Longwood Screening Facility, Harvard Medical School, 2010)
In all, about 52,000 compounds went through this assay and about 1,700 (3.3%) were called active. This excerpt belongs to a sample that is enriched for actives. A number with no mark means an inactive call. No stated cut-off is given here; in the data, active means survival mostly below about 52% (no sharp cut-off); inactive means mostly above about 56%.

What follows are compounds tested on Wild type (assay: growth inhibition of S. aureus wild type versus tarO mutant, primary screen, teichoic acid synthesis inhibitors, RN4220, OD600 (AID 463173)). Settings: S. aureus RN4220 wild type/DeltatarO growth, OD600, 18 h, stronger effect = lower value, screened at 18.75 µg/mL (by protocol).
Work on `COc1ccc(-c2csc(=Nc3ccccc3)n2CCO)cc1F` yielded a survival of 63%.
For `O=C(Nc1ccc(C(=O)N2CCN(c3ccc(Cl)cc3)CC2)cc1)c1nsc2ccccc12`, the survival was 81%.
For `O=c1cc2nc(-c3ccccc3F)nc(SCc3ccc(Br)cc3)n2[nH]1`, the survival was -2% (active).
With `Cc1cccc(CNC(=O)C2CCC(CNS(=O)(=O)c3ccc4c(c3)CCCC(=O)N4)CC2)c1` (configuration not stated) the survival was 65%.
Compound `O=C(Cn1ccc2cc(S(=O)(=O)N3CCCCCC3)ccc21)NCCc1ccccc1Cl` has a survival of 72%.
`Cc1cccc(NC(=O)Cn2c(=O)sc3ccccc32)c1` showed a survival of 119%.
With `Cc1ccc(OCC(=O)Nc2ccc(S(=O)(=O)Nc3ncccn3)cc2)c(C(C)(C)C)c1` the survival was 64%.
`COC(=O)c1cc(S(=O)(=O)N2CCN(c3ccc(F)cc3)CC2)cn1C` was tested, and the survival was -6% (active).
For `Cc1nc(SCC(=O)Nc2nsc(-c3ccc(C(C)(C)C)cc3)n2)c2c3c(sc2n1)CCCC3`, the survival was 92%.
For `COc1ccccc1CNS(=O)(=O)c1ccc(-c2cc(C(F)(F)F)on2)s1`, the survival was 73%.
`O=C1C2=C(Nc3ccccc3SC2c2ccc(C(F)(F)F)cc2)c2ccccc21` (configuration not stated) showed a survival of 36%.
For `COc1ccc(NC(=O)N(C(C)C)C2CCN(C(C)=O)CC2)c(OC)c1`, the survival was -4% (active).
With `Fc1ccc(-c2cn3cc(Cc4ccccc4Cl)sc3n2)cc1` the survival was 53%.
With `Cc1ccc(-c2cc(C(=O)Oc3ccccc3Cl)no2)cc1C` the survival was -6% (active).
For `Cc1ccc(Nc2nc3nonc3nc2Nc2cccc(C(F)(F)F)c2)cc1Cl`, the survival was 0% (active).
Work on `Cc1nn(Cc2ccccc2)c(C)c1CC(=O)O` yielded a survival of 109%.
`COC(=O)c1scc(-c2ccccc2)c1S(=O)(=O)Nc1cccc(C)c1C` gave a survival of 100%.
For `CC(C)CCn1c(/C=C/c2ccccc2)nc2ccccc21`, the survival was -1% (active).
In the case of `C1CCC2(C1)OCC1(CO2)COC2(CCCC2)OC1`, the survival is reported as 111%.
`COc1ccc(NC(=O)CN2C(=O)CC(c3ccc(C)c(C)c3)=Nc3ccccc32)cc1OC` gave a survival of 76%.
`COc1ccc(S(=O)(=O)N2CCN(Cc3ccc4c(c3)OCO4)CC2)cc1OC` showed a survival of 78%.
With `CCN(CC)c1ncnc2c1cnn2-c1cc(Cl)ccc1C` the survival was -6% (active).
In the case of `Cc1ccc(Cl)cc1N1CCN(C(=O)CCCn2c(=O)[nH]c3ccc(Br)cc3c2=O)CC1`, the survival is reported as 21%.
`COc1ccc(C)cc1NCc1nnc2n1CCCCC2` was tested, and the survival was -3% (active).
`COC(=O)c1cc2oc(C)cc2n1Cc1ccc(Br)cc1F` was tested, and the survival was 48%.
Work on `COCCn1c(=S)[nH]c2ccccc2c1=O` yielded a survival of 105%.
With `Cc1nnc(NC(=O)CSc2nccn2Cc2ccc(F)cc2)s1` the survival was -2% (active).
In the case of `COc1cc2ccccc2cc1C(=O)Nc1ccc2oc(-c3ccc(F)cc3Cl)nc2c1`, the survival is reported as 69%.
For `CCN(CC)C(=O)c1ccc2c(c1)N(Cc1c(F)cccc1Cl)C(=O)c1ccccc1S2`, the survival was 16% (active).
`COc1cccc(/C=N/n2c(N)nc3ccccc32)c1OC` gave a survival of 103%.
`COc1ccccc1N1CCN(c2ncnc3c2cnn3-c2cccc(Cl)c2)CC1` was tested, and the survival was -4% (active).
Compound `O=C(Nc1ccc(C(=O)OCc2cc(=O)n3nc(C4CC4)sc3n2)cc1)c1ccccc1` has a survival of 70%.
For `CCOc1ccc(-c2c(C)nn3c(C)c(C(=O)NC(C)c4ccccc4)cnc23)cc1OCC` (configuration not stated), the survival was 75%.
With `COc1cc2ccccc2cc1C(=O)Nc1cccc(-c2nc3ccccc3o2)c1` the survival was 1% (active).
Compound `COc1ccc(C(=O)c2cnc3ccc(C)cc3c2S(=O)(=O)c2ccccc2)cc1` has a survival of 79%.
`Cc1ccc(S(=O)(=O)NCC(c2ccc(N(C)C)cc2)N2CCCC2)cc1` (configuration not stated) showed a survival of 88%.
`CCOC(=O)C1CCCN(C(=O)c2[nH]c3ccccc3c2Sc2ccc(Cl)cc2)C1` (configuration not stated) gave a survival of 75%.
`O=C(NCc1ccccc1)C(=O)NCC(c1cccnc1)N1CCN(c2ccccc2)CC1` (configuration not stated) showed a survival of 82%.
For `O=C(NCCc1ccccc1)c1cc(-c2ccc(Cl)cc2)on1`, the survival was 101%.
With `CCOC(=O)c1ccc2c(c1)[C@@H]1C=CC[C@@H]1[C@H](c1cccc(OC)c1OC)N2` the survival was 0% (active).
For `Cc1nc2nc(SCC(=O)NCc3ccccc3Cl)nn2c(C)c1Cc1ccccc1`, the survival was 68%.
With `O=C(Cn1cnc2nc3c(cc2c1=O)CCCC3)N1CCN(c2ccccc2)CC1` the survival was 69%.
`COc1ccc(CCN(Cc2nc3ccccc3c(=O)[nH]2)C(=O)c2ccco2)cc1` was tested, and the survival was 81%.
`CCCCCNC(=O)CCCCCn1c(=O)[nH]c2ccsc2c1=O` gave a survival of 62%.
`O=C(NCc1ccccc1Cl)c1ccc2oc(=O)n(Cc3ccccc3)c2c1` showed a survival of 81%.
`CC(C)CC(=O)n1nc(-c2ccco2)nc1NCc1ccc(Cl)cc1` was tested, and the survival was 83%.
`O=C(Nc1ccc(Cl)c(Cl)c1)N1CCC(c2ccccc2)C1` (configuration not stated) was tested, and the survival was 71%.
`Nc1nonc1-c1nc2ccccc2n1Cc1cccc(Cl)c1` showed a survival of 87%.
`CN(C)C(=O)c1ccc(N(C)S(=O)(=O)c2ccccc2)cc1` showed a survival of 113%.
In the case of `O=C(NCCc1ccc(Cl)cc1)c1ccc2c(c1)N(Cc1ccc(Cl)cc1)C(=O)CS2`, the survival is reported as 98%.
`CCc1ccc(S(=O)(=O)NCc2nc3cccnc3n2Cc2ccccc2Cl)cc1` gave a survival of 83%.
`Cc1nn2c(=O)cc(COC(=O)c3ccccc3NC(=O)C(C)C)nc2s1` was tested, and the survival was 74%.
With `COc1cc2c(cc1OC)C(COc1ccccc1OC)N(C(=O)c1ccc(S(=O)(=O)N3CCCC3)cc1)CC2` (configuration not stated) the survival was 0% (active).
For `COc1ccc(C(=O)NNc2ncnc3c2cnn3-c2ccc(C)c(Cl)c2)cc1`, the survival was 73%.
In the case of `CCOc1ccc(NC(=O)CC2C(=O)N(c3ccccc3)C(=O)N2C2CCCCC2)cc1` (configuration not stated), the survival is reported as 69%.
In the case of `COc1cccc(NC(=O)C2CCN(S(=O)(=O)c3ccc4[nH]c5c(c4c3)CCCCC5)CC2)c1`, the survival is reported as 84%.
With `Cc1ccc(-n2ncc3c(NCCC4=CCCCC4)ncnc32)cc1` the survival was -3% (active).
`CCOCCCNC(=O)C(c1ccc(OC)cc1)N(Cc1ccc2c(c1)OCO2)C(=O)c1ccc(NC(C)=O)cc1` (configuration not stated) was tested, and the survival was 69%.
For `CCOC(=O)c1cnc2ccc(OC)cc2c1Nc1cccc(C(C)=O)c1`, the survival was 2% (active).
For `Cc1ccc(CNC(=O)C2CCN(Cc3nc(-c4cccc(Br)c4)oc3C)CC2)cc1`, the survival was 75%.
Work on `Cc1cc(OCC(=O)NC(Cc2c[nH]c3ccccc23)C(=O)O)ccc1Cl` (configuration not stated) yielded a survival of 69%.
For `Cc1cc(Nc2cccc(C(F)(F)F)c2)nc2ccc(NC(=O)Cc3ccc(Cl)cc3)cc12`, the survival was 78%.
In the case of `COc1nnc(-c2ccc(N3CCCCC3)c(NC(=O)c3ccc(C)cc3)c2)c2ccccc12`, the survival is reported as 36%.
In the case of `CCCCOc1ccc(C2=NC(c3ccncc3)=Nc3ccc(OCC)cc3N2)cc1`, the survival is reported as 90%.
`O=C(Nc1noc2ccccc12)c1ccc(F)cc1` showed a survival of 78%.
Compound `Cc1ccccc1-c1nc(CS(=O)CC(=O)NCCc2ccc(Cl)cc2)c(C)o1` (configuration not stated) has a survival of 128%.
With `COc1ccc(NC(=O)c2ccc(-c3cccc(Cl)c3C)o2)cc1` the survival was 44%.
For `Cc1nc2cc(NC(=O)Nc3ccccc3Cl)ccc2n1C`, the survival was 109%.
With `CCn1cc2nc(SCc3cccc(C(F)(F)F)c3)n(Cc3ccc(Cl)cc3)c(=O)c2n1` the survival was 146%.
For `CC(C)(C)n1cnc2cc(NCc3ccccc3Cl)ccc21`, the survival was 8% (active).
For `CC(C)Cn1c(C2CC(=O)N(c3ccccc3Cl)C2)nc2ccccc21` (configuration not stated), the survival was 97%.
`COC(=O)C1=C(C)N(c2ccc(N(C)C)cc2)C(C)=C(C(=O)OC)C1c1ccccc1` showed a survival of 101%.
Work on `CCN1CCC(N(Cc2ccc3c(c2)OCO3)C(=O)Nc2cccc(C)c2C)CC1` yielded a survival of 83%.
`COc1cccc(-c2nc(SCc3cc(=O)c4ccc(C)c(C)c4[nH]3)n[nH]2)c1` gave a survival of 97%.
`CCOc1ccc(-c2cc(NC(=O)Nc3ccccc3C(F)(F)F)c(C(=O)OC)s2)cc1` was tested, and the survival was 72%.
For `CC(C)N(C(=O)CN1CCN(Cc2ccccc2)CC1)C(C)C`, the survival was 107%.
`COc1ccc(-c2noc(Cn3c(=O)c4ccccc4n(CC(=O)Nc4cccc(OC)c4)c3=O)n2)cc1` gave a survival of 82%.
For `Cc1ccc(CN2CCC(CNC(=O)Nc3ccccc3F)CC2)cc1`, the survival was 118%.
`Cc1[nH]c2ccccc2c1SCCNC(=O)c1ccc(F)cc1` gave a survival of 64%.
With `COc1ccc(N2CCN(c3nc(-c4ccccc4F)nc4ccccc34)CC2)cc1` the survival was 92%.
`Cc1nn(-c2ccc(F)cc2)c(-n2cccc2)c1C(=O)NCCCN1CCN(c2cccc(Cl)c2)CC1` was tested, and the survival was 110%.
`Cc1ccc2onc(CC(=O)Nc3ccc(C(C)C)cc3)c2c1` showed a survival of 85%.
In the case of `Cn1c(C(C(=O)NCC2CCCO2)N(C(=O)Cn2nnc3ccccc32)c2ccc3c(c2)OCO3)nc2ccccc21` (configuration not stated), the survival is reported as 111%.
`CC(C)c1ccc(OC(=O)c2cc(-c3ccccc3)on2)cc1` gave a survival of 106%.
In the case of `CCOC(=O)c1c(-c2ccccc2)csc1NC(=O)c1cc(-c2cccc(OC)c2)on1`, the survival is reported as 72%.
`COc1cc(C2Nc3c(C)cc(C)cc3-c3cc(C)nn32)cc(OC)c1O` (configuration not stated) gave a survival of 97%.
In the case of `O=C(CSc1nc2cc(C(=O)NC3CCCC3)ccc2c(=O)n1CC1CCCO1)c1cccc(Cl)c1` (configuration not stated), the survival is reported as -3% (active).
Work on `CCOc1ccccc1C(=O)N1CCc2cc(OC)c(OC)cc2C1COc1ccc2c(C)cc(=O)oc2c1` (configuration not stated) yielded a survival of 76%.
For `Cc1cccc(-c2nc(CCNC(=O)Cc3ccc(F)cc3)cs2)c1`, the survival was 14% (active).
Work on `COc1ccc(Cn2c(SCc3ccc(C(=O)NCc4ccc(C)cc4)cc3)nc3cccnc32)cc1` yielded a survival of 85%.
`O=S(=O)(Nc1ccc(Br)cc1F)c1ccc2nc(-c3ccccc3)[nH]c2c1` gave a survival of 71%.
`Cc1ccc(C2CCN(C(=O)Nc3ccc(Cl)cc3)C2)cc1` (configuration not stated) gave a survival of 71%.
